Results published in PubChem BioAssay (Tox21).
Inconclusive results are not listed. Entries that show only a call come without a potency. Calls of active or inactive are those of the source. Calls come from the whole dose curve; as a rule, active = well fitted inhibition curve with a large enough effect in the repeat runs; inconclusive = weak or mixed curves; inactive = no such curve, though single readings can be large or run the other way.

Test: qHTS assay to identify small molecule antagonists of the estrogen related receptor (ERR) signaling pathway from Tox21 library (AID 1224848); note: nearly all actives have a fitted effect of over 50% in size
Details: ERR reporter cell line, luciferase antagonist mode, 18 h; series mostly up to 92.4 µM
Source text: U.S. Tox21 Program National Center for Advancing Translational Sciences [NCATS] NIH Chemical Genomics Center [NCGC] U.S. Environmental Protection Agency [EPA] National Institutes of Environmental Health Sciences [NIEHS] National Toxicology Program [NTP] U.S. Food and Drug Administration [FDA] Tox21 Assay Overview: Estrogen related receptors (ERRs), the first orphan nuclear receptors discovered, play an important role in the control of cellular energy metabolism. ERRs are required for high-energy production in response to the environmental challenges. ERR-alpha was also identified as an adverse marker for breast cancer progression; ERR-alpha-positive tumors have a poor prognosis. To screen and to identify environmental compounds that perturb the ERR signaling pathways could provide valuable information for potential therapeutic or preventive measures in the treatment of metabolic disease. For identifying ERR antagonists, ERR cell line (provided by NTP) has been used to screen Tox21 10K library.
Tox21 Assay Protocol Summary: The ERR cells were dispensed at 2,000 cells/5 ul/well in 1536-well white plates using a Multidrop dispenser. After the assay plates were incubated at a 37 C/5% CO2 incubator for 6 hours, 23 nL of compounds dissolved in DMSO, positive and negative controls or DMSO only was transferred to the assay plate by a pin tool. The plates were incubated at 37 C for 18 hours. 4 ul/well of One-Glo reagent was added into the assay plates using a Flying Reagent Dispenser. After 30-minute incubation at room temperature, the luminescence intensity in the plates was measured using a ViewLux plate reader.
Potency is the fitted concentration of half-maximal effect.

**Q.** With `O=C1c2ccccc2C(=O)C1c1ccc2cc(S(=O)(=O)O)cc(S(=O)(=O)O)c2n1` as the compound, how does the Potency read?
**A.** inactive

**Q.** With `CCC(C)C1N=C(C)C(C)S1` (stereo not given) as the compound, how does the Potency read?
**A.** inactive

**Q.** With `CNc1ccccc1` as the compound, how does the Potency read?
**A.** inactive

**Q.** For `CCOc1ccc(NC(C)=O)cc1N`, which Potency is on record?
**A.** inactive

**Q.** For `CCCCCCCCCCCCN1CCOCC1`, which Potency is on record?
**A.** inactive

**Q.** Which Potency does the source give for `CC(=O)Nc1ccccc1O` here?
**A.** inactive

**Q.** With `CC(=O)Nc1ccn(C2COC(COC(=O)c3ccccc3)O2)c(=O)n1` (stereo not given) as the compound, how does the Potency read?
**A.** inactive

**Q.** Which Potency does the source give for `CC(COc1ccccc1)NC(C)C(O)c1ccc(O)cc1` (stereo not given) here?
**A.** inactive

**Q.** With `CC1=CC(=C(c2ccc(N)cc2)c2ccc(N)cc2)C=CC1=N` as the compound, how does the Potency read?
**A.** 2.19 µM (active)

**Q.** For `OCCc1ccncc1`, which Potency is on record?
**A.** inactive

**Q.** For `CCCCCO`, which Potency is on record?
**A.** inactive

**Q.** With `CC(C)Oc1ccccc1O` as the compound, how does the Potency read?
**A.** inactive

**Q.** For `CC1=C(C)C(=O)C(CCCCC#CCCCC#CCO)=C(C)C1=O`, which Potency is on record?
**A.** 13.3 µM (active)

**Q.** For `CCCN(C1CCN(C(=O)C2CCNCC2)CC1)[C@@H]1CCc2ccc(OC)cc2C1`, which Potency is on record?
**A.** inactive

**Q.** With `O=C(N[C@@H](Cc1ccccc1)[C@@H](O)C(=O)N1C[C@@H](O)[C@@H](O)C1)c1cc2cc(Cl)ccc2[nH]1` as the compound, how does the Potency read?
**A.** 54.5 µM (active)

**Q.** For `CCCCOc1ccc(N)cc1`, which Potency is on record?
**A.** inactive

**Q.** Which Potency does the source give for `COc1ccc(/C=C/c2cc(OC)cc(=O)o2)cc1` here?
**A.** inactive

**Q.** With `Cc1c(-c2cccnc2)c2ccccc2n1CCCCC(=O)O` as the compound, how does the Potency read?
**A.** inactive

**Q.** Which Potency does the source give for `Cc1nc(C)c(C)nc1C` here?
**A.** inactive

**Q.** With `CC[C@H](NC(C)C)[C@H](O)c1ccc(O)c2[nH]c(=O)ccc12` as the compound, how does the Potency read?
**A.** inactive

**Q.** With `N#C[C@@H]1CC(F)(F)CN1C(=O)CNC1CC2CCC(C1)N2c1ncccn1` (stereo not given in full) as the compound, how does the Potency read?
**A.** inactive

**Q.** Which Potency does the source give for `O=Cc1ccc([N+](=O)[O-])cc1` here?
**A.** inactive

**Q.** Which Potency does the source give for `Clc1cc(Cl)c2c(c1)N=C1CCCCCN1C2` here?
**A.** inactive

**Q.** With `COc1cc(C)c(Cc2cnc(N)nc2N)cc1OC` as the compound, how does the Potency read?
**A.** inactive

**Q.** Which Potency does the source give for `Cc1nc2sccn2c(=O)c1CCN1CCC(=C(c2ccc(F)cc2)c2ccc(F)cc2)CC1` here?
**A.** 26.6 µM (active)

**Q.** Which Potency does the source give for `Cc1ccccc1CCO` here?
**A.** inactive

**Q.** For `CC(CC(C#N)(c1ccccc1)C(C)C)N(C)C` (stereo not given), which Potency is on record?
**A.** inactive

**Q.** With `Cc1cc(C)c(C)c(O)c1` as the compound, how does the Potency read?
**A.** inactive

**Q.** With `CC(C)C[C@H](NC(=O)[C@H](Cc1ccccc1)NC(=O)c1cnccn1)B(O)O` as the compound, how does the Potency read?
**A.** 0.0237 µM (active)

**Q.** For `COc1ccc(/C(C)=C/C(=O)O)c(OC)c1`, which Potency is on record?
**A.** inactive

**Q.** For `CC/C=C\CCO`, which Potency is on record?
**A.** inactive

**Q.** For `O=Cc1ccc(Cl)c([N+](=O)[O-])c1`, which Potency is on record?
**A.** 54.5 µM (active)

**Q.** Which Potency does the source give for `CC(C)(Cc1c[nH]c2ccccc12)NCC(O)COc1ccccc1C#N` (stereo not given) here?
**A.** inactive

**Q.** Which Potency does the source give for `CCCCCC1CCC(=O)O1` (stereo not given) here?
**A.** inactive

**Q.** With `OCCOc1cccc(OCCO)c1` as the compound, how does the Potency read?
**A.** inactive

**Q.** Which Potency does the source give for `CCCCCCOC(=O)c1ccccc1` here?
**A.** inactive

**Q.** With `Cc1cc(SC2=C(O)C[C@@](CCc3ccc(N)cc3)(C(C)C)OC2=O)c(C(C)(C)C)cc1CO` as the compound, how does the Potency read?
**A.** inactive

**Q.** Which Potency does the source give for `CCC1=C(C)CN(C(=O)NCCc2ccc(S(=O)(=O)NC(=O)NC3CCC(C)CC3)cc2)C1=O` (stereo not given) here?
**A.** inactive

**Q.** With `C[C@H](N)C(=O)N[C@@H](C)C(=O)NC1[C@H]2CN(c3nc4c(cc3F)c(=O)c(C(=O)O)cn4-c3ccc(F)cc3F)C[C@@H]12` (stereo not given in full) as the compound, how does the Potency read?
**A.** inactive

**Q.** Which Potency does the source give for `N#CCCCC(C#N)CCC#N` (stereo not given) here?
**A.** inactive
